Assay results taken from the supplement of paper PMC7411054.

Legend:
Assay in all cases: phenotypically active (imaging signature differs from DMSO and reproducible) at any of 0.3-9 uM (binary (1 = active, 0 = inactive)); higher = active
Settings in all cases: treatment time: 24 h
A549-ACTB-RAB5A = tested on: A549-ACTB-RAB5A
Outline: (§1)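 The reporter lines, fifteen in total and built by gene editing in A549, HepG2 and WPMY1 cells, used BFP for segmentation alongside GFP and RFP/FusionRed markers. Each was treated at 0.3, 1, 3 or 9 µM for 24 h in four wells and then imaged live, with live-cell features normalised to solvent control wells. Deviation meant ≥3 of 4 wells beyond the 95th percentile of control Euclidean distances; reproducibility meant a median replicate Pearson correlation above the 95th percentile of non-replicates. Only conditions meeting both were scored as phenotypically active.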

A549-CANX-COX4 = tested on: A549-CANX-COX4
Outline: as §1

A549-GM130-SQSTM1 = tested on: A549-GM130-SQSTM1
Outline: as §1

A549-TP53BP1-CLTA = tested on: A549-TP53BP1-CLTA
Outline: as §1

A549-TUBA1B-RELA = tested on: A549-TUBA1B-RELA
Outline: as §1

HepG2-ACTB-RAB5A = tested on: HepG2-ACTB-RAB5A
Outline: as §1

HepG2-CANX-COX4 = tested on: HepG2-CANX-COX4
Outline: as §1

HepG2-GM130-SQSTM1 = tested on: HepG2-GM130-SQSTM1
Outline: as §1

HepG2-TP53BP1-CLTA = tested on: HepG2-TP53BP1-CLTA
Outline: as §1

HepG2-TUBA1B-RELA = tested on: HepG2-TUBA1B-RELA
Outline: as §1

WPMY1-ACTB-RAB5A = tested on: WPMY1-ACTB-RAB5A
Outline: as §1

WPMY1-CANX-COX4 = tested on: WPMY1-CANX-COX4
Outline: as §1

WPMY1-GM130-SQSTM1 = tested on: WPMY1-GM130-SQSTM1
Outline: as §1

WPMY1-TP53BP1-CLTA = tested on: WPMY1-TP53BP1-CLTA
Outline: as §1

WPMY1-TUBA1B-RELA = tested on: WPMY1-TUBA1B-RELA
Outline: as §1

Measured: phenotypically active

CC[N+](CC)(CCNC(=O)C(=O)NCC[N+](CC)(CC)Cc1ccccc1Cl)Cc1ccccc1Cl [ambenonium]
inactive: A549-ACTB-RAB5A 0 | A549-CANX-COX4 0 | A549-GM130-SQSTM1 0 | A549-TP53BP1-CLTA 0 | A549-TUBA1B-RELA 0 | HepG2-ACTB-RAB5A 0 | HepG2-CANX-COX4 0 | HepG2-GM130-SQSTM1 0 | HepG2-TP53BP1-CLTA 0 | HepG2-TUBA1B-RELA 0 | WPMY1-ACTB-RAB5A 0 | WPMY1-CANX-COX4 0 | WPMY1-GM130-SQSTM1 0 | WPMY1-TP53BP1-CLTA 0 | WPMY1-TUBA1B-RELA 0

O=C(/C=C\c1ccc(O)c(O)c1)O[C@H]1C[C@](OC(=O)/C=C/c2ccc(O)c(O)c2)(C(=O)O)C[C@H](O)[C@H]1O [Cynarin]
inactive: A549-ACTB-RAB5A 0 | A549-CANX-COX4 0 | A549-GM130-SQSTM1 0 | A549-TP53BP1-CLTA 0 | A549-TUBA1B-RELA 0 | HepG2-ACTB-RAB5A 0 | HepG2-CANX-COX4 0 | HepG2-GM130-SQSTM1 0 | HepG2-TP53BP1-CLTA 0 | HepG2-TUBA1B-RELA 0 | WPMY1-ACTB-RAB5A 0 | WPMY1-CANX-COX4 0 | WPMY1-GM130-SQSTM1 0 | WPMY1-TP53BP1-CLTA 0 | WPMY1-TUBA1B-RELA 0

Clc1cccc(Nc2nnc(-c3ccccc3)c3ccccc23)c1
inactive: A549-ACTB-RAB5A 0 | A549-CANX-COX4 0 | A549-GM130-SQSTM1 0 | A549-TP53BP1-CLTA 0 | A549-TUBA1B-RELA 0 | HepG2-ACTB-RAB5A 0 | HepG2-CANX-COX4 0 | HepG2-GM130-SQSTM1 0 | HepG2-TP53BP1-CLTA 0 | HepG2-TUBA1B-RELA 0 | WPMY1-ACTB-RAB5A 0 | WPMY1-CANX-COX4 0 | WPMY1-GM130-SQSTM1 0 | WPMY1-TP53BP1-CLTA 0 | WPMY1-TUBA1B-RELA 0

O=C1NC(=O)C(c2ccccc2)(c2ccccc2)N1 [phenytoin]
inactive: A549-ACTB-RAB5A 0 | A549-CANX-COX4 0 | A549-GM130-SQSTM1 0 | A549-TP53BP1-CLTA 0 | A549-TUBA1B-RELA 0 | HepG2-ACTB-RAB5A 0 | HepG2-CANX-COX4 0 | HepG2-GM130-SQSTM1 0 | HepG2-TP53BP1-CLTA 0 | HepG2-TUBA1B-RELA 0 | WPMY1-ACTB-RAB5A 0 | WPMY1-CANX-COX4 0 | WPMY1-GM130-SQSTM1 0 | WPMY1-TP53BP1-CLTA 0 | WPMY1-TUBA1B-RELA 0

S=P(N1CC1)(N1CC1)N1CC1 [thiotepa]
inactive: A549-ACTB-RAB5A 0 | A549-CANX-COX4 0 | A549-GM130-SQSTM1 0 | A549-TP53BP1-CLTA 0 | A549-TUBA1B-RELA 0 | HepG2-ACTB-RAB5A 0 | HepG2-CANX-COX4 0 | HepG2-GM130-SQSTM1 0 | HepG2-TP53BP1-CLTA 0 | HepG2-TUBA1B-RELA 0 | WPMY1-ACTB-RAB5A 0 | WPMY1-CANX-COX4 0 | WPMY1-GM130-SQSTM1 0 | WPMY1-TP53BP1-CLTA 0 | WPMY1-TUBA1B-RELA 0
